Luc counter – counter-screen: inhibitors of Kinase-Glo firefly luciferase; Kinase-Glo luciferase, ATP luminescence, 8 min; 200,000 tested, 0.28% active; Potency, µM (top dose mostly 38.3 µM), without a hit: at the highest dose activity change, negative = inhibition, hits mostly inhibitors; note: nearly all actives have a fitted effect of over 60% in size
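Light output from Kinase-Glo luciferase with luciferin and 10 uM ATP in 50 mM imidazole pH 7.2, KCl, MgCl2, Tween 20, BSA; compound pin-delivered, 8-min ambient incubation, then luminescence read.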
RORg inh – ROR gamma (mouse) transcription inhibition | Potency, µM (highest dose often 53.6 µM), inactives show top-dose activity change, negative = inhibition, actives largely listed as inhibitors | Drosophila S2 Gal4-RORgamma UAS-luciferase reporter, 20 h | P51450 | 310,000 tested, 5.4% active; note: nearly all actives have a fitted effect of over 60% in size
Target sequence (P51450 whole entry, looked up, the tested form may be a part): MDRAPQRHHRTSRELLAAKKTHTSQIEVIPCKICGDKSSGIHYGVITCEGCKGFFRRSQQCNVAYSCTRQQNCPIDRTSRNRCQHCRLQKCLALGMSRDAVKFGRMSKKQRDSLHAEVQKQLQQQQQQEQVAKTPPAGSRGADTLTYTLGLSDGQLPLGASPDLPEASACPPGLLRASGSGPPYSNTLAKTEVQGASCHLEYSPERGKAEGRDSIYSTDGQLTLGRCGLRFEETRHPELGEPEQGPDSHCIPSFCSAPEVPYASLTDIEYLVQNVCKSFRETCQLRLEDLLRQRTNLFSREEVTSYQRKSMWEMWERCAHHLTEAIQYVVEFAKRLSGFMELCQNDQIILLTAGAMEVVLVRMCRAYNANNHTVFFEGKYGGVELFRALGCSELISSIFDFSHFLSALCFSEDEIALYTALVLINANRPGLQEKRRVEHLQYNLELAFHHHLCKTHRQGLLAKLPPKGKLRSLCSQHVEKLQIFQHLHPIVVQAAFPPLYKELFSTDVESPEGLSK
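Stably transfected Drosophila Schneider cells are the test system, with ROR gamma fused to Gal4 and luciferase under UAS control; luminescence is read after 20 hr of 700 uM copper sulfate induction at ambient temperature.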
Gal4-VP16 FLuc – inhibits Gal4-VP16 luciferase reporter, ROR gamma counter-screen; Drosophila S2 Gal4-VP16 UAS-luciferase, luminescence, 20 h; AID 2546; 310,000 tested, 3.5% active; Potency, µM (highest dose often 53.6 µM), for inactives: at the highest dose activity, negative = inhibition, hits mostly inhibitors;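 note: Gal4-VP16 expression switched on by copper sulfate through the metallothionein promoter; nearly all actives have a fitted effect of over 50% in size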
Numbers without * were called inactive; ? = inconclusive; . = not tested or not shown; [ ] = dose if it differs, or a comment. Sampled rows, rich in hits. Any-hit rate of the full collection: about 6.2%. Calls come from the whole dose curve; as a rule, active = well fitted curve in the direction sought with a large enough effect; inconclusive = small, poorly fitted or top-dose-only effect, or another doubt; inactive = no such curve, though single readings can be large; an effect the other way counts as inactive or inconclusive. % is set by controls: 0 for no effect and ±100 for the full control effect; potency is the fitted concentration of half-maximal effect.

SMILES	Luc counter	RORg inh	Gal4-VP16 FLuc
COCCNC(=O)C1CCN(S(=O)(=O)c2c(C)noc2/C=C/c2cccs2)CC1	.	23%	-3%
O=C(NC(=S)Nc1ccccc1Cl)C1CC1	.	?	11µM*
O=C(Nc1ncc(Cc2cccc([N+](=O)[O-])c2)s1)c1ccco1	0%	?	?
CC1=CC(=NOC(=O)c2cccc([N+](=O)[O-])c2)C=C(C)C1=O	-2%	?	?
O=C(N/N=C1\CC2CC=CC12)c1ccc(O)cc1 (stereo not given)	3%	2.5µM*	4.5µM*
CCOC(=O)C1(Cc2cccc(OC)c2)CCN(Cc2cccc3c2OCO3)CC1	1%	6%	6%
COC(=O)c1ccccc1C(=O)N1CC(O)CO1 (stereo not given)	.	1%	-4%
COc1ccc(Nc2cc(C)nc3ncnn23)c(OC)c1	0%	-45%	14%
COc1ccc2nc(N=Nc3c(O)ccc4ccccc34)sc2c1	-9%	1µM*	4.5µM*
CCOc1ccc(-c2n[nH]c(C)c2Oc2ccc(OC)cc2)c(O)c1	-1%	2.2µM*	5µM*
CCCCn1c(CNC(=O)CC)nc2ccccc21	1%	-30%	3%
COCCNc1nc(C)nc2c1nc(-c1ccccc1)n2CC1CCN(C)CC1	0%	-11%	5%
CCOC(=O)c1sc2nc(C)nc(NCc3cccnc3)c2c1C	-1%	39%	6%
CN1CCN(c2ncc3nc(-c4cc(F)cc(F)c4)c(=O)n(-c4ccccc4)c3n2)CC1	-8%	-3%	6%
CCC1=C2CC[C@H]3C(=O)N(c4ccccc4)C(=O)[C@H]3[C@H]2[C@@]2(Cc3ccccc3)C(=NCc3ccccc3)OC(=O)N2C1=O	-3%	-1%	-8%
CCOc1ccccc1NC(=O)C(OC(=O)c1ccc(CC)cc1)c1ccccc1 (stereo not given)	2%	34%	-15%
COC(=O)c1nnn(CC(=O)NC(=O)Nc2cccc(Cl)c2C)c1C(=O)OC	1%	28%	-1%
COc1cc(OC)c(OC)cc1/C=C1\Oc2cc(OCC(=O)N3Cc4ccccc4C[C@H]3C(=O)O)ccc2C1=O	.	-4%	-2%
CC(C)N(C(=O)C(F)(F)F)C(C(=O)NC1CCCCC1)c1ccncc1 (stereo not given)	-3%	-8%	7%
Cn1cc(C(=O)NS(=O)(=O)Nc2ccc(Br)cn2)c2ccccc21	.	-1%	-8%
CC(C)c1ccc2[nH]c3c(c2c1)CCC/C3=N\NC(=O)c1ccncc1	.	0.89µM*	5µM*
C/C(=N\NC(=O)c1ccco1)c1ccc(C(=O)O)s1	.	31%	23%
FC(F)(F)c1cc(CN2CC3(CCNCC3)C2)cc(C(F)(F)F)c1	-2%	-3%	-9%
CC(C)Nc1nc(-c2cccnc2)nc(-c2ccccc2)c1C#N	.	1%	0%
Cn1c(=O)c(/C=C/c2ccccc2)nc2ccccc21	-3%	?	13%
SMILES	Luc counter	RORg inh	Gal4-VP16 FLuc
Cc1cc(C)n(CCC(=O)N/N=C/c2ccc(O)cc2O)n1	1%	?	-10%
COc1ccccc1Oc1c(C)oc2c(CN(C)C)c(O)ccc2c1=O	5%	-9%	-6%
COc1ccccc1N1CCN(c2nnc(-c3ccc(F)cc3)c3ccccc23)CC1	-3%	-7%	-11%
O=C(/C=C/c1ccco1)NCC1COc2ccccc2O1 (stereo not given)	.	3%	11µM*
Cn1c(=O)c2c(-c3ccccc3)n(-n3cnnc3)cc2n(C)c1=O	.	18µM*	?
S=c1[nH]nc(COc2ccccc2)n1/N=C/c1ccc(Cl)cc1	.	?	-16%
O=C(Cc1ccccc1)NNc1c2ccccc2nc2ccccc12	3%	?	?
COC(=O)c1sc(NC(=O)c2cc3c(s2)CCCC3)nc1C	-4%	1.8µM*	?
COc1cc([N+](=O)[O-])cc(/C=N/NC(=O)c2cncc(Br)c2)c1O	.	2.8µM*	?
CCC1OC(=O)C(C)[C@@H](O[C@H]2C[C@@](C)(OC)C(O)C(C)O2)C(C)[C@@H](O[C@@H]2OC(C)CC(N(C)C)C2O)[C@](C)(O)CC(C)/C(=N\OCOCCOC)[C@H](C)C(O)[C@]1(C)O (stereo not given in full)	-7%	7%	7%
Cc1ccc(N(C(=O)CCl)C(C(=O)NC2CCCCC2)c2cccnc2)cc1C (stereo not given)	1%	11µM*	?
COc1ccc2c(c1)C(=O)[C@H](OC(=O)NCCc1ccc(OC)c(OC)c1)[C@@H](c1ccc(OC)c(Br)c1)O2	-1%	22%	-2%
CCN(CC)CC(=O)Nc1cc(N(C)C)nc2ccccc12	.	-15%	18%
O=C(NC(=S)Nc1ccc(S(=O)(=O)N2CCCC2)cc1)C1CCC1	-4%	11µM*	-2%
COc1ccccc1NC(=O)c1ccc(C(=O)Nc2ccccc2OC)nc1	.	-10%	-2%
N#C/C(=C\c1ccccc1C(F)(F)F)C(=O)Nc1ccccc1	3%	-11%[10 µM]	3%
CCc1ccc(C(=O)N2CCC(c3nc4ccccc4s3)CC2)cc1	-2%	-16%	-4%
COc1ccc(C(=O)NC(=S)NNC(=O)c2ccc(NC(=O)C(C)C)cc2)cc1	2%	?	16µM*
Cn1c(=O)c2c(nc(CN3CCN(C(=O)c4ccco4)CC3)n2CCCc2ccccc2)n(C)c1=O	2%	36%	-4%
CC(=O)OCCBr	.	0%	-5%
O=c1c(-c2ccccc2)nc2cnc(Oc3cccc(Cl)c3)nc2n1C1CC1	.	13%	-6%
COc1ccccc1Cn1c(=O)c2ccccc2n2c(Sc3ncnc4sccc34)nnc12	2%	11µM*	?
Cc1c(/C(O)=C2\C(=O)C(=O)N(CCN(C)C)C2c2ccccc2)cnn1-c1ccccc1 (stereo not given)	.	-7%	-4%
Cc1ccc(CNC(=O)CO/N=C/c2ccc(C(C)(C)C)cc2)cc1	-1%	-7%[10 µM]	7.9µM*
CC1CCc2c(sc3nn[nH]c(=O)c23)C1 (stereo not given)	-3%	30%	-17%
SMILES	Luc counter	RORg inh	Gal4-VP16 FLuc
COc1ccc(C(=O)N2CCC3(CC2)CN(CC(C)C)C3)cc1	0%	16%	1%
COCCn1c(=S)[nH]c2cc(C(=O)N3CCN(c4cccc(Cl)c4)CC3)ccc2c1=O	.	11µM*	?
Cc1cc(Cl)cc(C)c1OCCn1ccnc1	.	-32%	1%
CC(C)(C)OC(=O)NNC(=S)NCc1ccc(Cl)cc1	-5%	14µM*	?
CCOc1cccc(/C=C/c2cc(C(=O)O)c3ccccc3n2)c1OC	.	4.5µM*	?
O=c1oc2ccccc2cc1N1CCOCC1	0%	-2%	-6%
COc1ccc(-n2c(=O)c(C)nc3cnc(Oc4ccccc4)nc32)cc1	-3%	33%	-10%
Cc1cc([N+](=O)[O-])cc(/C=N/n2c(C)nc3ccccc3c2=O)c1O	.	13µM*	5%
CCOc1ccc2nc(NC(=O)CSc3ccccc3)sc2c1	-4%	33%	-1%
CCCCn1c(C(C)NC(=O)CC)nc2ccccc21 (stereo not given)	3%	-5%	1%
C=CCSc1cc(C)nc2c(-c3ccc(Cl)cc3)c(C)nn12	17%	20µM*	?
CCCC(=O)NC(c1ccc(OC)c(OC)c1)c1cc(Cl)c2cccnc2c1O (stereo not given)	-1%	2.8µM*	5µM*
O=C(CCCN1C(=O)c2cccc3cccc(c23)C1=O)NC1CCS(=O)(=O)C1 (stereo not given)	-1%	15%	-10%
Cc1cccc(C)c1NC(=S)NC(=O)CCc1ccccc1	2%	2.8µM*	10µM*
O=C(CSCc1nc2ccccc2[nH]1)N1CCN(c2ccc(F)cc2)CC1	1%	?	?

Screening results deposited in PubChem BioAssay by National Center for Advancing Translational Sciences (NCATS).
